Shown are actives, neighbours in structure and some others; about 19% of the full set was active somewhere.
HT1080 IDH1KD tx: qHTS for induction of synthetic lethality in tumor cells producing 2HG: qHTS for the HT-1080-IDH1KD cell line; 360,000 compounds, 2% hits; Potency, µM (doses to about 46.1 µM), inactives show top-dose activity, negative = toxicity, hits mostly cytotoxic; HT-1080 IDH1 knockdown viability, ATP luminescence, 48 h; AID 686971, 2013;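 also: potency is read from the fitted curve at half-maximal effect; 0% = DMSO wells and -100% = cell-free medium wells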
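CellTiter-Glo luminescence after 48 h compound exposure at 37 degrees C of IDH1-knockdown HT-1080 cells in 5% FBS RPMI. %Activity scaled between DMSO wells and cell-free media wells, with curves fitted and assigned curve classes.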
IL1B secr inh: qHTS for Inhibitors of Inflammasome Signaling: IL-1-beta AlphaLISA Primary Screen; activity change, % at 57.5 µM; AID 743279, 2014; 360,000 compounds, 4.7% hits; THP-1 LPS/ATP IL-1B secretion, AlphaLISA, 16 h; active compounds read low; in the data active = activity change below about -50%; inconclusive = mostly about -30% to -49%
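THP-1 cells pretreated 1 hr with compounds (up to 57.5 uM final), then stimulated with LPS (250 ng/mL final) plus ATP (1.25 mM final); secreted IL-1B measured by AlphaLISA after 16 hr, decreased signal indicating inhibition.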
HT1080NT lethal: qHTS for induction of synthetic lethality in tumor cells producing 2HG: qHTS for the HT-1080-NT fibrosarcoma cell line; HT-1080-NT fibrosarcoma viability, CellTiter-Glo ATP luminescence, 48 h; Potency, µM (doses to about 46.1 µM), for the others: top-dose activity, negative = less viability, usual class: cytotoxic; 360,000 compounds, 1.6% hits; AID 686970, 2013;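 also: NT is the 2HG producing partner of a matched IDH1 knockdown line; potency is read from the fitted curve at half-maximal effect; 0% = DMSO-treated cells and -100% = media-only wells without cells; nearly all actives have a fitted effect of over 55% in size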
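750 cells/well, RPMI + 5% FBS; 2 h settle, compound pin-transfer, 48 h at 37 degrees C. CellTiter-Glo 10 min RT, luminescence. Normalized to DMSO and media-only wells.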
DT40 TDP1 CPT: qHTS for Inhibitors of human tyrosyl-DNA phosphodiesterase 1 (TDP1): qHTS in cells in presence of CPT; AID 686979, 2013; 420,000 compounds, 12% hits; Potency, µM (series often up to 46.2 µM), for the others: at the highest dose activity change, negative = growth inhibition, hits mostly inhibitors; chicken DT40 Tdp1-/-;hTDP1 cells + 20 nM CPT, ATP luminescence, 48 h; also: potency is read from the fitted curve at half-maximal effect; nearly all actives have a fitted effect of over 55% in size
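Chicken DT40 Tdp1-/- cells complemented with human TDP1, 400 cells/well, exposed to compounds plus 20 nM camptothecin for at least 48 h at 37 C; viability read as ATP content by CellTiter-Glo luminescence.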
TDP1 cell noCPT: qHTS for Inhibitors of human tyrosyl-DNA phosphodiesterase 1 (TDP1): qHTS in cells in absence of CPT; DT40 Tdp1-/- hTDP1 cells, no CPT, ATP luminescence, 48 h; AID 686978, 2013; 420,000 compounds, 15% hits; Potency, µM (highest dose often 46.2 µM), for the others: top-dose activity change, negative = growth inhibition, actives largely listed as inhibitors; also: potency is read from the fitted curve at half-maximal effect; nearly all actives have a fitted effect of over 55% in size
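Seeded 400 DT40-hTDP1 cells/well (vehicle DMSO, no 20 nM CPT); pinned compounds; ≥48 hr at 37 °C; CellTiter-Glo luminescence as viability measure.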
An asterisk follows results filed as active. Unless noted, calls follow the shape of the dose curve; as a rule, active = well fitted curve in the direction sought with a large enough effect; inconclusive = small, poorly fitted or top-dose-only effect, or another doubt; inactive = no such curve, though single readings can be large; an effect the other way counts as inactive or inconclusive. Unless noted, % is scaled to controls: 0 for no effect and ±100 for the full control effect.

Screening Cc1ccc(C)c(Nc2nn3c(=O)c4ccc(C(=O)NC5CCCCC5)cc4nc3s2)c1 returned DT40 TDP1 CPT 7.3µM* and TDP1 cell noCPT 8.2µM*.
`Cc1cccc(N2CCN(S(=O)(=O)c3c(C(=O)N4CCC(C)CC4)c(C)n(C)c3C)CC2)c1C` gave DT40 TDP1 CPT -114% and TDP1 cell noCPT 23µM*.
`COc1cccc(CN2CCN(Cc3[nH]c4ccccc4c3C)CC2CCO)c1` (stereo not drawn) gave HT1080 IDH1KD tx -10%, IL1B secr inh -78*, HT1080NT lethal -19%, DT40 TDP1 CPT inconclusive and TDP1 cell noCPT inconclusive.
`COc1ccc(NC(=O)CSc2nnnn2C2CCCC2)c(OC)c1` gave HT1080 IDH1KD tx -3%, IL1B secr inh -30, HT1080NT lethal -10%, DT40 TDP1 CPT -1% and TDP1 cell noCPT -2%.
CCC(=O)Nc1nnc(-c2ccc(OC)cc2)o1 was read as HT1080 IDH1KD tx -4%, IL1B secr inh 2, HT1080NT lethal 1%, DT40 TDP1 CPT -15% and TDP1 cell noCPT -17%.
Screening N#CC1(Cc2ccc([N+](=O)[O-])cc2)c2ccccc2C=CN1C(=O)c1ccccc1 (stereo not drawn) returned HT1080 IDH1KD tx 7%, IL1B secr inh -20, HT1080NT lethal 10%, DT40 TDP1 CPT inconclusive and TDP1 cell noCPT 15µM*.
`COc1cc2[nH]cc(C(=O)NCc3ccccc3)c(=O)c2cc1OC` gave HT1080 IDH1KD tx -16%, IL1B secr inh -16, HT1080NT lethal -15%, DT40 TDP1 CPT inconclusive and TDP1 cell noCPT 26µM*.
For Cc1cc(C(=O)COC(=O)c2ccc(O)cc2)c(C)n1CCc1ccc(F)cc1 the results were HT1080 IDH1KD tx -18%, IL1B secr inh 13, HT1080NT lethal -1%, DT40 TDP1 CPT 0% and TDP1 cell noCPT -26%.
Screening COc1ccc([C@H]2[C@H](C(=O)C(C)(C)C)N3N=Cc4ccccc4C3[C@]23N=C(c2ccccc2)OC3=O)cc1OC (stereo partly drawn) returned HT1080 IDH1KD tx -12%, IL1B secr inh 6, HT1080NT lethal -2%, DT40 TDP1 CPT -24% and TDP1 cell noCPT inconclusive.
CC(=O)N1c2ccc(S(=O)(=O)N3CCC(C(=O)N4CCCC(C)C4)CC3)cc2CC1C (stereo not drawn) was read as HT1080 IDH1KD tx -13%, IL1B secr inh 1, HT1080NT lethal inconclusive, DT40 TDP1 CPT 21µM* and TDP1 cell noCPT inconclusive.
For COc1ccc(CC(=O)Oc2ccc(C(C)(C)C)cc2)cc1S(=O)(=O)N1CCOCC1 the results were HT1080 IDH1KD tx -2%, IL1B secr inh 6, HT1080NT lethal 6%, DT40 TDP1 CPT -10% and TDP1 cell noCPT 13%.
For CCN(C(=O)Cn1nc(Cc2ccncc2)c2ccccc2c1=O)c1cccc(Cl)c1 the results were DT40 TDP1 CPT inconclusive and TDP1 cell noCPT 21µM*.
For COc1ccc(NC(=O)NN(C(=O)c2ccccc2)C(C)(C)C)cc1 the results were HT1080 IDH1KD tx 5%, IL1B secr inh 18, HT1080NT lethal 10%, DT40 TDP1 CPT 1% and TDP1 cell noCPT -6%.
Screening CCOC(=O)N1CCN(C(=O)c2nn(C)c3c2CSc2ccccc2-3)CC1 returned HT1080 IDH1KD tx 5%, IL1B secr inh -17, HT1080NT lethal 24%, DT40 TDP1 CPT inconclusive and TDP1 cell noCPT 16µM*.
Screening CC(C)(C)NC(=O)NC(=O)CSc1cccc(C(F)(F)F)c1 returned HT1080 IDH1KD tx 0%, IL1B secr inh 0, HT1080NT lethal 3%, DT40 TDP1 CPT -16% and TDP1 cell noCPT -2%.
For O=C1c2ccccc2C(=O)N1Cc1cnc(N2CCN(c3ccccc3)CC2)s1 the results were HT1080 IDH1KD tx -1%, IL1B secr inh 11, HT1080NT lethal -20%, DT40 TDP1 CPT 8.2µM* and TDP1 cell noCPT 12µM*.
For Cc1cc(Br)cn2c(Cc3cccc(F)c3)c(-c3ccc(F)cc3)nc12 the results were HT1080 IDH1KD tx -16%, IL1B secr inh 18, HT1080NT lethal inconclusive, DT40 TDP1 CPT inconclusive and TDP1 cell noCPT inconclusive.
For CCOc1ccccc1/C=N/NC(=O)c1nnn(-c2nonc2N)c1CN1CCCC1 the results were HT1080 IDH1KD tx 0%, IL1B secr inh 34, HT1080NT lethal 1%, DT40 TDP1 CPT 11% and TDP1 cell noCPT 1%.
For Cc1ccc(S(=O)(=O)N2C[C@H]3[C@H]4C(=O)N(c5ccccc5)C(=O)[C@H]4C[C@H](OC(=O)NCc4ccccc4F)[C@@]3(O)C2)cc1 the results were HT1080 IDH1KD tx 10%, IL1B secr inh 15, HT1080NT lethal -2%, DT40 TDP1 CPT 1% and TDP1 cell noCPT -29%.
Screening O=C(NCc1cccc(Cl)c1)c1cnn2c1NC(c1ccco1)CC2C(F)(F)F (stereo not drawn) returned HT1080 IDH1KD tx inconclusive, IL1B secr inh -53*, HT1080NT lethal -23%, DT40 TDP1 CPT 18µM* and TDP1 cell noCPT 16µM*.
`CCc1cccc(C)c1NC(=O)c1cc(S(=O)(=O)N(C)Cc2ccccc2)ccc1F` gave DT40 TDP1 CPT 29µM* and TDP1 cell noCPT 8.2µM*.
`CN1CCC(NC(=O)c2cc(-c3cccc(Br)c3)nc3ccccc23)CC1` gave HT1080 IDH1KD tx 21µM*, IL1B secr inh -79*, HT1080NT lethal 21µM*, DT40 TDP1 CPT inconclusive and TDP1 cell noCPT inconclusive.
O=C(Nc1cccc(S(=O)(=O)N2CCCCC2)c1)Nc1ccc(Cl)cc1Cl was read as HT1080 IDH1KD tx 16µM*, IL1B secr inh -87*, HT1080NT lethal 21µM*, DT40 TDP1 CPT inconclusive and TDP1 cell noCPT inconclusive.
For COC(=O)N1CCC2(CC1)CCN(c1ccncc1)CC2 the results were DT40 TDP1 CPT 7.3µM* and TDP1 cell noCPT 16µM*.
`CCOc1ccc(C(=O)Nc2ccc(N3CCN(C(C)=O)CC3)cc2)cc1[N+](=O)[O-]` gave HT1080 IDH1KD tx 8%, IL1B secr inh -1, HT1080NT lethal 16%, DT40 TDP1 CPT inconclusive and TDP1 cell noCPT inconclusive.
For COc1cccc(C=Nc2cccc3c(=O)[nH][nH]c(=O)c23)c1O the results were HT1080 IDH1KD tx 25%, IL1B secr inh -2, HT1080NT lethal 18%, DT40 TDP1 CPT -15% and TDP1 cell noCPT -4%.
`Cc1ccc(C)c(/C=C2\N=C(c3ccccc3F)OC2=O)c1` gave HT1080 IDH1KD tx 4%, IL1B secr inh -13, HT1080NT lethal 0%, DT40 TDP1 CPT inconclusive and TDP1 cell noCPT inconclusive.

High-throughput results (PubChem)
